Most compounds without a hit are left out; they make up all but 21% or so of the library.
ClpP mod = qHTS Assay for Activators of ClpP; ATP-dependent Clp protease proteolytic subunit (Bacillus subtilis (strain 168)), P80244; purified B. subtilis ClpP, FRET peptide cleavage, 20 min; Potency, µM (series often up to 57.5 µM), inactives show at the highest dose activity change, negative = active; 340,000 tested, 1.9% active; active means well fitted falling curve with a large enough effect; inconclusive means small, poorly fitted or top-dose-only effect; inactive means no such curve, though single readings can be large or run the other way; further: potency means the concentration at half of the fitted maximal effect; the source files actives as falling curves though it sought activators and does not explain the sign; nearly all actives have a fitted effect of over 65% in size
Target sequence (P80244 whole entry, looked up): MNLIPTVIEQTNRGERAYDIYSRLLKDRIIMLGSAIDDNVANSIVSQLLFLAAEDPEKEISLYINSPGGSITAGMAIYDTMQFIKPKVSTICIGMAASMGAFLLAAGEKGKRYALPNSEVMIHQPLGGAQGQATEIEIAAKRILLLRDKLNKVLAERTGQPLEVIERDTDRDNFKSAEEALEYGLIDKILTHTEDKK
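Buffer: 100 mM Tris/HCl pH8, 100 mM KCl, 0.05% low protease BSA, 2.5% glycerol, 0.01% Tween-20. ClpP 10 microg/mL final; 20 min RT; delta FRET normalized to ADEP and DMSO controls.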
DRD3 agonist = activates the human D3 dopamine receptor; D3R DiscoveRx beta-arrestin cells, luminescence, 90 min; max activation, %; 410,000 tested, 0.58% active; in the data active means max activation above about 30%; further: 0% is about no effect
Target sequence (P35462 whole entry, looked up): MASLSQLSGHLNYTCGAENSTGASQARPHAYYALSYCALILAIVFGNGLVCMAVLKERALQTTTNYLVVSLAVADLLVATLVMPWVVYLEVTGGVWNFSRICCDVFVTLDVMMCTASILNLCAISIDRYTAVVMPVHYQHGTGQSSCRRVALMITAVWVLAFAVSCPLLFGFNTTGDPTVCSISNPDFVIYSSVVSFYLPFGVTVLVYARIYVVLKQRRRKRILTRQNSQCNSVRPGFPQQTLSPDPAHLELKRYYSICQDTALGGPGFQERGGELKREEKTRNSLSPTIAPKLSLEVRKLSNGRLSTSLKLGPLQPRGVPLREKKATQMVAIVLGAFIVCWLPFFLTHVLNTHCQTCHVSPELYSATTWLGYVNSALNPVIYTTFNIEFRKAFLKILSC
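Agonist-mode cell screen: cells plated at 1500/well and incubated overnight at 37 °C, then exposed to library compounds for 90 min at 37 °C. Detection reagent was added for 30–60 min at room temperature, and luminescence was read.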
IL-1B inflam inh = inhibitors of inflammasome signaling (IL-1 beta secretion); THP-1 LPS/ATP IL-1B secretion, AlphaLISA, 16 h; active compounds read low; AID 743279; activity change, % at 57.5 µM; 360,000 tested, 4.7% active; in the data active means activity change below about -50%; inconclusive means mostly about -30% to -49%; further: on the % scale 0 is the no-effect control and ±100 the full control effect
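THP-1 cells pretreated 1 hr with compounds (up to 57.5 uM final), then stimulated with LPS (250 ng/mL final) plus ATP (1.25 mM final); secreted IL-1B measured by AlphaLISA after 16 hr, decreased signal indicating inhibition.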
TDP1 cell noCPT = qHTS for Inhibitors of human tyrosyl-DNA phosphodiesterase 1 (TDP1): qHTS in cells in absence of CPT. 420,000 tested, 15% active. Potency, µM (doses to about 46.2 µM), for inactives: at the top dose activity change, negative = growth inhibition, usual class: inhibitors. DT40 Tdp1-/- hTDP1 cells, no CPT, ATP luminescence, 48 h; further: potency means the concentration at half of the fitted maximal effect; on the % scale 0 is the no-effect control and ±100 the full control effect; nearly all actives have a fitted effect of over 55% in size
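Camptothecin absent (DMSO only). Human TDP1-complemented DT40 knockout cells, 400 cells/well, 37 °C for minimum 48 hr; ATP measured via CellTiter-Glo, 30 min dark incubation, luminescence.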
DT40 TDP1 CPT = DT40-hTDP1 cell growth loss with CPT; chicken DT40 Tdp1-/-;hTDP1 cells + 20 nM CPT, ATP luminescence, 48 h; Potency, µM (series often up to 46.2 µM), for the others: at the top dose activity change, negative = growth inhibition, most hits filed as inhibitors; 420,000 tested, 12% active; further: potency means the concentration at half of the fitted maximal effect; on the % scale 0 is the no-effect control and ±100 the full control effect; nearly all actives have a fitted effect of over 55% in size
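Cell growth measured by CellTiter-Glo luminescence after a minimum 48 h, 37 C compound exposure with 20 nM CPT in Tdp1-knockout DT40 cells stably expressing hTDP1, seeded 400/well; qHTS titration format.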
DRD3 antagonist = antagonists of human D3 dopamine receptor; D3R cells, DiscoveRx beta-arrestin luminescence, antagonist mode; active compounds read low; 360,000 tested, 2.5% active; P35462; max response, negative = inhibition, %; in the data active means max response below about -50%; inconclusive means no clear call, values can overlap the other calls; further: on the % scale 0 is the no-effect control and ±100 the full control effect
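Cells plated overnight at 1500 cells/well, then exposed to library compounds with dopamine controls for 90 minutes at 37 degrees C. DiscoveRx reagent added for 30–60 minutes at room temperature; luminescence read, quantitative HTS format.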
Starred values were filed as active, the others as inactive; ? = inconclusive; / = no result shown; ! = repeats disagree. Unless noted, the call rests on the fitted dose curve; in most records, active means well fitted inhibition curve with a large enough effect; inconclusive means small, poorly fitted or top-dose-only effect; inactive means flat fitted curve, though single readings scatter.

SMILES	ClpP mod	DRD3 agonist	IL-1B inflam inh	TDP1 cell noCPT	DT40 TDP1 CPT	DRD3 antagonist
CCCCCCCCCCCCCC[n+]1ccc(C)cc1	/	0	/	0.38µM*	0.42µM*	/
CCOc1ccc(C(=O)CCN2CCCCCC2)cc1	-1%	-11	?	2.9µM*	3.7µM*	-22
COc1ccc(C2C=C(c3ccccc3)Nc3nc(NS(=O)(=O)c4ccccc4)nn32)cc1 (configuration not stated)	4%	4	/	?	?	/
O=C(Nc1ccc2c(c1)OCO2)N1CCN(c2ccccc2)CC1	0%	6	-15	1%	-2%	-11
CCOc1ccc(NC(=O)c2c(NC(=O)CN3CCCC3)sc3c2CCC3)cc1	-4%	13	7	12µM*	?	4
Cc1cccc(N(Cc2cc3ccccc3[nH]c2=O)C(=O)c2cccs2)c1	/	-2	?	23µM*	?	4
COc1cccc(-n2cc(C(=O)NCCc3ccc(C)cc3)c3ccccc3c2=O)c1	-21%	4	/	10µM*	8.2µM*	/
C=CCn1c(C)cc(-c2csc(NC(=O)C3CCN(c4ncnc5sc(C)c(C)c45)CC3)n2)c1C	-6%	3	0	21µM*	?	12
CCc1cc(C(=O)N2CCc3c([nH]c4ccccc34)C2c2ccc(OC)cc2F)no1 (configuration not stated)	/	-1	?	23µM*	?	-4
CCC1c2ccc(C)n2CCN1C(=O)Nc1cc(Cl)ccc1OC (configuration not stated)	-2%	-7	2	?	?	23
CCOCC(=O)Nc1c(C(=O)OCC)oc2ccccc12	-26%	0	-8	-10%	-26%	16
COc1cc2c(cc1OC)C(COc1ccc(F)cc1)N(C(C)=O)CC2 (configuration not stated)	0%	-7	-10	0%	-15%	1
CCOc1ccccc1C(=O)Nc1nnc(CC)s1	-1%	2	14	21µM*	16µM*	3
Cc1cc(NC(=O)C(C)SCC(=O)N(C)CC(=O)Nc2ccccc2Br)no1 (configuration not stated)	1%	-9	18	-9%	-5%	15
CS(=O)(=O)N(CC(=O)Nc1ccc2c(c1)OCO2)Cc1ccccc1	-1%	-3	-21	-21%	-27%	-4
Cc1cccc(-c2nc(Cn3c(SCc4cccc(C(F)(F)F)c4)nc4ccncc43)c(C)o2)c1	1%	-12	/	?	15µM*	/
Cc1ccc2[nH]c(C(=O)Nc3ccccc3)cc2c1	-2%	1	/	?	?	/
O=C(NCCCN1CCN(c2ccc(F)cc2)CC1)Nc1ccc(Cl)cc1	-3%	-19	/	18µM*	21µM*	/
COCCNc1nc(-c2ccccc2C(F)(F)F)nc2ccccc12	/	/	/	-16%	-8%	/
CC(C)[C@H](NC(=O)C1CCN(C(=O)[C@@H]2CCCN2)CC1)C(=O)NCc1ccc(F)cc1	-3%	-15	0	-5%	2%	-19
Cc1c(NC(=O)CSc2ncnc3ccccc23)c(=O)n(-c2ccccc2)n1C	-28%	1	-7	-2%	4%	-16
CCOc1ccc(CC(=O)NCc2ccc3c(c2)CCN3C(=O)c2ccc(F)cc2)cc1OCC	0%	8	/	?	?	/
COC(=O)N1CCC2(CC1)CN(C(c1ccccc1)c1ccccc1)C2	/	/	/	?	-6%	/
Cc1cc(C(=O)NCc2ccccc2Cl)c2c(C)nn(-c3cccc(F)c3)c2n1	-11%	22	/	21µM*	?	/
COc1ccc(CC(N)c2csc(NC(=O)c3ccccc3)n2)cc1 (configuration not stated)	-4%	5	?	?	?	16
SMILES	ClpP mod	DRD3 agonist	IL-1B inflam inh	TDP1 cell noCPT	DT40 TDP1 CPT	DRD3 antagonist
COc1ccc(N(CC(=O)N2CCN(c3cc(C)ccc3C)CC2)S(=O)(=O)c2c(C)noc2C)cc1	0%	-1	0	13µM*	23µM*	-11
CC(=O)C1=C(C)NC(SCc2cccc([N+](=O)[O-])c2)=C(C#N)C1c1ccco1 (configuration not stated)	-2%	-4	-66*	?	?	-14
CCCn1nnnc1NCc1ccc(N(CC)CC)cc1	0%	13	-7	-26%	-1%	-19
O=C(COc1ccccc1F)Nc1nnc(C2CCCC2)s1	1%	-3	-13	-12%	12%	-15
C/C=C/c1ccc2c(c1)O[C@@H](CN(C)C(=O)c1ccc(F)cc1)[C@@H](C)CN([C@H](C)CO)S2(=O)=O	0%	4	-3	?	?	2
CCc1ccc(NC(=O)C2CCCN(S(=O)(=O)c3c(C)noc3/C=C/N(C)C)C2)cc1 (configuration not stated)	-3%	1	/	?	?	/
CCCCN1CC(c2nc3ccccc3n2CCCCOc2ccc(C)c(C)c2)CC1=O (configuration not stated)	0%	-10	/	7.3µM*	10µM*	/
CCOc1ccccc1Nc1nnc(SCC(=O)Nc2cccc(S(=O)(=O)NC3=NCCCCC3)c2)s1	-1%	5	-14	18µM*	23µM*	5
N/C(=C\C(=O)c1cc(Cl)ccc1O)C(Cl)(Cl)Cl	-4%	-8	0	3.3µM*	3.7µM*	?
CCCS(=O)(=O)c1c(S(=O)(=O)CCC)c2c(N)cccn2c1C(=O)c1ccc(F)cc1	0%	-6	?	?	-27%	1
CCN1CCc2c(C#N)c(N3CCCCC3)nc(N3CCOCC3)c2C1	8.9µM*	0	-3	-24%	-13%	-53*
CCc1cnc2c(c1SCC(=O)N1CCCCC1)c(=O)n(C)c(=O)n2C	-4%	2	/	?	?	/
COc1ccc2cc3cc(C(=O)N4CCN(c5ccccc5)CC4)oc3nc2c1	0%	0	13	-4%	-28%	11
COc1ccc(NC(=O)Cn2c(=O)n(Cc3ccco3)c(=O)c3sc4ccccc4c32)cc1Cl	-17%	-11	/	-24%	-3%	/
CCN1CCN(Cc2nc3cc(NC(=O)c4cc(OC)c(OC)c(OC)c4)ccc3n2CC)CC1	-6%	-7	/	-16%	-19%	/
O=C(Nc1ccccc1)N1CCC2(CC1)CCN(C(=O)c1cccc(F)c1)CC2	/	/	/	?	-7%	/
COc1ccc(-c2nn(-c3ccccc3)cc2CNC(=O)c2cccc([N+](=O)[O-])c2)cc1	/	-4	?	-24%	9%	8
C=C1C[C@H](OC(=O)C(C)(O)CCl)C2C(=C)C(=O)O[C@@H]2C2C1C[C@H](O)[C@]2(O)CCl (some centres not stated)	/	/	/	0.82µM*	1.5µM*	/
COCCNC(=O)C1(C)CCCN(Cc2ccc(C)c3ccccc23)C1 (configuration not stated)	-3%	-11	?	16µM*	21µM*	-52*
Cc1ccccc1CSc1cn(CCNC(=O)c2cccs2)c2ccccc12	-6%	5	/	?	23µM*	/
CN(C)C(=O)CCc1ccc2c3c([nH]c2c1)[C@]1(CCc2ccccc2)[C@@H](C(=O)N2CCCCC2)C[C@H](CC(=O)NCc2cccc(C(F)(F)F)c2)C(=O)N1CC3	-1%	-19	-71*	21µM*	?	-22
